# Source: PubChem BioAssay (National Center for Advancing Translational Sciences (NCATS))
# SARS PLP yeast: blocks SARS-CoV papain-like protease in a yeast assay; hit rate 0.19% among 330,000; S. cerevisiae expressing SARS-CoV PLpro, growth rescue; Potency, µM (highest dose often 32.9 µM), for the others: top-dose activity, positive = growth rescue, usual class: activators; calls by dose curve; further: potency means the concentration at half of the fitted maximal effect; 0% is about no effect; nearly all actives have a fitted effect of over 55% in size
# HCMV inh: inhibitors of human cytomegalovirus; HFF cells, HCMV-luciferase reporter, 72 h; hits give low values; AID 1259415; activity change, negative = inhibition, % at 57.5 µM; hit rate 4.5% among 410,000; in the data active means activity change below about -60%; inconclusive means no clear call, values can overlap the other calls; inactive means above about -39%; further: on the % scale 0 is the no-effect control and ±100 the full control effect
#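 Two compound doses tested in HFFs infected with HCMV-luciferase, MOI 1 PFU/cell, 72 h at 37C. Lysate luminescence read with OneGlo; data normalized against buffer-only and 10uM Salinomycin inhibitor controls.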
# HCV inhibitor: blocks hepatitis C virus. Potency, µM (doses to about 41.8 µM), inactives show top-dose activity change, negative = inhibition, hits mostly inhibitors. Huh7.5.1 HCVcc-Cre infection, luciferase reporter, 44 h. hit rate 3.4% among 340,000; further: potency means the concentration at half of the fitted maximal effect; on the % scale 0 is the no-effect control and ±100 the full control effect
#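 Infectious HCVcc-Cre (~0.5 moi) was added to cells just after compound, with cells seeded 4 h earlier at 1,000 per well. Luciferase activity after 44 h culture reported infection; substrate was incubated 15 min at room temperature before reading.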
# Pf growth 96h: inhibits malaria parasite growth, 96 h; hit rate 6.9% among 320,000; P. falciparum luciferase reporter growth, 96 h; Potency, µM (highest dose often 28.7 µM), inactives show top-dose activity change, negative = inhibition, usual class: inhibitors; further: potency means the concentration at half of the fitted maximal effect; on the % scale 0 is the no-effect control and ±100 the full control effect
#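 Readout is luminescence from an integrated firefly luciferase in P. falciparum. Red cells, 2% hematocrit and 0.05% parasitemia final, were cultured with compound through two parasite generations (96 hours) at 37 C, 5% CO2.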
# Pf growth 48h: P. falciparum growth inhibition at 48 hours (one generation) | Potency, µM (doses to about 28.7 µM), for the others: at the highest dose activity change, negative = inhibition, hits mostly inhibitors | AID 504832 | hit rate 5.9% among 310,000 | P. falciparum luciferase growth in erythrocytes, 48 h; further: potency means the concentration at half of the fitted maximal effect; on the % scale 0 is the no-effect control and ±100 the full control effect
#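 Luciferase-expressing parasites in RBCs, 2% Hct / 0.1% parasitemia final; RPMI 1640 + 0.5% Albumax; 37 C, 5% CO2, one generation; luminescence read-out, lower signal = inhibition.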
# Sm TGR block: blocks Schistosoma mansoni thioredoxin glutathione reductase. AID 485364. hit rate 3% among 360,000. Potency, µM (top dose mostly 114 µM), for inactives: at the top dose activity change, negative = inhibition, hits mostly inhibitors. purified TGR, DTNB reduction, TNB absorbance 405 nm. Q962Y6; further: potency means the concentration at half of the fitted maximal effect; on the % scale 0 is the no-effect control and ±100 the full control effect; nearly all actives have a fitted effect of over 60% in size
#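 Kinetic colorimetric format: TGR-catalysed, NADPH-driven DTNB reduction monitored via TNB absorbance. Enzyme dispensed at 20 nM; compound exposure 15 min at room temperature before reaction start.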
# * hit, by the source's call; ? = inconclusive; . = no result given. In the library only some 15% were active in any assay of this set; here they are far more common. Unless noted, the call rests on the fitted dose curve; in most records, active means well fitted curve in the direction sought with a large enough effect; inconclusive means small, poorly fitted or top-dose-only effect, or another doubt; inactive means no such curve, though single readings can be large; an effect the other way counts as inactive or inconclusive.
SMILES,SARS PLP yeast,HCMV inh,HCV inhibitor,Pf growth 96h,Pf growth 48h,Sm TGR block
CS(=O)(=O)N(CC(=O)NCCSCc1ccccc1)c1cc(C(F)(F)F)ccc1Cl,.,-1,.,.,.,8%
COc1cc(-n2c(N)c(C(=O)NCc3ccco3)c3nc4ccccc4nc32)cc(OC)c1OC,16%,-39,-22%,13µM*,12µM*,25µM*
O=C(NCC1CCCN(Cc2ccc3nonc3c2)C1)c1cccc(C(F)(F)F)c1 (stereo not given),2%,-20,-10%,?,48%,11%
Cc1c(C(=O)Nc2ccncc2)sc2nc(-c3ccc(F)cc3)cn12,-4%,?,10µM*,2.3µM*,2.3µM*,2%
CCc1cc(C(=O)N2CCCC(C(=O)c3cccc4ccccc34)C2)n(C)n1 (stereo not given),0%,-60*,10µM*,?,3%,4%
O=c1[nH]c(/C=C\c2cccc(Cl)c2)nc(O)c1[N+](=O)[O-],24%,39,9%,?,?,-20%
NS(=O)(=O)c1cccc(NC(=O)c2cncc(Br)c2)c1,-1%,-9,8%,44%,25%,-10%
CCOC(=O)CC1(CC(=O)OCC)NC(=O)c2c(C)sc(C(=O)OCC)c2N1,10%,7,-17%,3.7µM*,-5%,8%
O=C(O)c1cccc2c(/C=N/Nc3ccccn3)c[nH]c12,2%,.,32%,93%,83%,0%
Cc1cc(Br)ccc1OCC(=O)NNC(=O)c1cnccn1,?,11,-2%,12µM*,?,-3%
CC(=O)Nc1ccc(OCCOc2ccc([N+](=O)[O-])cc2)cc1,4%,-72*,-26%,1%,52%,3%
O=C(NCc1ccc(F)cc1Cl)C1CCN(S(=O)(=O)N2CCCCC2)CC1,-3%,21,-22%,3.3µM*,-18%,7%
COc1ccccc1N1C(=O)CC(Sc2ncccc2C(=O)O)C1=O (stereo not given),-26%,19,17%,2%,-2%,-21%
O=C(CN1CCCN(Cc2ccccc2Cl)S1(=O)=O)NCc1ccccc1,.,0,.,.,.,7%
O=C(NC(=S)NCc1ccccc1)c1ccccc1,-1%,-15,-10%,47%,-2%,.
CC(=O)c1ccc(C(C)(C)c2ccc(C(C)=O)s2)s1,-2%,-8,?,12µM*,?,-6%
C/C(CC(=O)Nc1cccc(C(F)(F)F)c1)=N\NC(=O)C1CCCCC1,0%,-9,11%,9%,27%,.
CN(C)CCN(Cc1ccco1)C(=O)c1oc2ccccc2c1NC(=O)c1ccccc1,.,-61*,.,.,.,-6%
CCCN1CCC(=O)NC1=S,.,3,18%,.,.,.
CCCNC(=O)N1[C@H]2CC[C@@H]1C(C(=O)OC)=C(c1ccc(OC)c(OC)c1)C2,-5%,13,-1%,0%,-8%,?
COC(=O)Nc1sc2c(c1C(=O)NCc1ccco1)CCCC2,1%,-35,?,?,-17%,-4%
COc1cc(NC(=O)CN2C(=O)c3ccccc3Sc3ccc(C(=O)N4CCOCC4)cc32)cc(OC)c1OC,5%,14,29%,?,6.6µM*,-2%
COC(=O)C1=CN(Cc2ccc(OC)cc2)C=C(C(=O)OC)C1c1ccsc1,1%,-7,-19%,38%,7.4µM*,.
COc1ccc(CN2C(=O)CCC2(C)c2nc3ccccc3[nH]2)cc1 (stereo not given),.,15,.,.,.,.
CCC(=O)OCC(=O)N=c1sccn1Cc1ccc(C)cc1,1%,36,-8%,-27%,11%,-1%
SMILES,SARS PLP yeast,HCMV inh,HCV inhibitor,Pf growth 96h,Pf growth 48h,Sm TGR block
CCOC(=O)c1cc(-c2ccc(OC)cc2)n(CCC(=O)Nc2nc3ccc(OCC)cc3s2)c1C,.,39,.,.,.,12%
O=C(Nc1ccc(Nc2ccccc2)cc1)c1ccc(F)cc1,-2%,-29,10µM*,-10%,?,0%
Cn1c(-c2ccsc2)c(-c2cccs2)c2cc(-c3ccc4[nH]ccc4c3)ccc21,-3%,-9,?,5.9µM*,5.2µM*,-15%
CCOC(=O)COc1coc(CN2CCN(c3cccc(Cl)c3)CC2)cc1=O,-4%,?,-6%,?,1%,0%
CNc1cncc(-c2cccc(NS(C)(=O)=O)c2)n1,.,-5,.,.,.,.
O=[N+]([O-])c1cc(Cl)ccc1N1CCN(c2cccc(C(F)(F)F)c2)CC1,5%,-30,-3%,12µM*,?,-10%
Cc1csc(-c2nc3ccccc3n2C(C(=O)Nc2c(C)cccc2C)C2CC2)c1 (stereo not given),.,-11,.,.,.,.
COc1ccccc1NC(=O)CSc1sc2c(O)cc(=O)[nH]c2c1C#N,7%,40,4%,16%,17%,14µM*
CCOC(=O)C1CCN(C(=O)CSc2ccccc2Cl)CC1,1%,-13,-8%,8%,0%,8%
CC(Sc1ccc(S(=O)(=O)N2CCOCC2)cn1)C(=O)Nc1ccc(Cl)cc1Cl (stereo not given),3%,-23,?,?,12µM*,1%
O=C(O)C1C2CCC(O2)C1C(=O)Nc1ccc(Cl)cc1 (stereo not given),1%,?,11%,14%,-4%,.
CCOC(=O)COc1coc(CN2CCN(c3ccccc3)CC2)cc1=O,-6%,-61*,17%,?,10%,-9%
CCc1oc(C(=O)O)cc1CN(CC)CC,.,16,22%,-3%,13%,6%
C[C@@]12C(=O)OC(=O)[C@]1(C)C1CCC2O1,.,-99*,0.5µM*,1.9µM*,2.9µM*,-2%
Cc1nc2nc(-c3ccco3)nn2c(C)c1Cl,0%,196,-9%,.,54%,22µM*
CC12CC(c3ccccc3O1)C(C(=O)N1CCOCC1)C(=O)N2 (stereo not given),12%,35,24%,?,7%,4%
COc1cccc(NC(CNS(=O)(=O)c2ccc(Cl)cc2)c2ccccc2)c1 (stereo not given),.,-100*,.,.,.,3%
Cc1ccc(S(=O)(=O)Nc2ccc3cn[nH]c3c2)c(C)c1,-1%,9,4%,-10%,?,-4%
